# Measured values reported in ChEMBL document CHEMBL4513216, “Probing the Open Global Health Chemical Diversity Library for Multistage-Active Starting Points for Next-Generation Antimalarials” (ACS Infect Dis, 2020).
# About 8,600 (12%) of roughly 69,000 compounds showed an effect of 50% or more. What follows is part of a selection rich in strong results, with near analogues and random picks from the rest.
# Test system: Plasmodium berghei
# Experiment: Screen against P. berghei liver stage (PbLuc), transformed with Luciferase, at 10uM
# Format: functional, HepG2
# Details: tested at 10 uM
row,Compound,INHIBITION
1,O=C(NCCc1c[nH]cn1)c1ccccc1C1CCNC1 (stereo unspecified),24.4%
2,CCSc1ncc(-c2cc(C3CCC3)nc(N)c2C#N)cn1,48.5%
3,O=C(NCC1CC1)[C@H]1C[C@@H]2CCN(Cc3ccc4c(c3)OCO4)C[C@@H]2O1,30.4%
4,COCCO[C@H]1CCN(Cc2cccs2)[C@H]1Cc1cccnc1,32.7%
5,CSC1(CNC(=O)c2cccc(-n3cccn3)c2)CCOCC1,-46.4%
6,CCn1nc2c(cc1=O)CN(c1nc3ccccc3s1)CC2,37.7%
7,COc1ccc(OC)c(CNC2CCCN(c3cccnn3)C2)c1 (stereo unspecified),30.5%
8,COCC(=O)N(Cc1cccc(C)c1)Cc1ccccc1OC,51.7%
9,Cc1ccc(C2CN(C(=O)c3c(C)cc(C)[nH]c3=O)CCO2)c(C)c1 (stereo unspecified),55%
10,O=C(NC[C@]1(O)CN(Cc2ncccc2F)C[C@H]1O)c1cc[nH]n1,40.4%
11,O=C(CCCc1nc(C2CC2)no1)N1CCCC(c2ccn[nH]2)C1 (stereo unspecified),52.6%
12,COCCN1CCO[C@@H]2CN(Cc3cc(OC)cc(OC)c3)C[C@@H]2C1,39.3%
13,Cn1cccc1CN1CCC2(CCCN(C(=O)c3cnccn3)C2)C1 (stereo unspecified),2.01%
14,O=C(c1cc(F)cc(F)c1)N1CCC2(CC1)CC2,73.2%
15,c1cnc(-c2nc(CN3CCCC3Cn3cncn3)cs2)nc1 (stereo unspecified),27.6%
16,CC(=O)c1cn(CCC(=O)N[C@@H](CC(C)C)C(=O)O)c2ccccc12,11.9%
17,N#CCCN(C(=O)CN1CCCC1C1CCCCC1)c1ccccc1 (stereo unspecified),5.14%
18,N[C@@H]1CCN(Cc2cc(-c3ccccc3OC(F)(F)F)no2)C[C@H]1O,-48.3%
19,c1ccc(CCNCC2Cn3nncc3CO2)cc1 (stereo unspecified),33%
20,Cc1nn(C)cc1S(=O)(=O)NCC(c1ccccc1Cl)N1CCCC1 (stereo unspecified),13.5%
21,Cc1nc(C2CCNC2)nc2c1CCC(=O)N2C (stereo unspecified),17.265%
22,Cc1nc(C2CCN(C)CC2)cc(N2CCOc3ccc(Cl)cc3C2)n1,94.3%

row,Compound,INHIBITION
1,Cc1nc(CN2CCCn3cnc(COCC4CC4)c3C2)cs1,4.02%
2,CC(C)C(C(=O)N1CCC(Nc2cccnn2)CC1)n1cncn1 (stereo unspecified),57.2%
3,N#Cc1cccc(OCCN2CCOC(Cn3cccn3)C2)c1 (stereo unspecified),0.411%
4,Cn1cnc2cc(NC(=O)c3n[nH]c4c3CCC4)ccc21,-136%
5,COCCOCC(=O)Nc1ccc(C)cc1F,-29.2%
6,Cn1cc(CN2CCCC23CCN(C(=O)c2ccccc2)CC3)cn1,-9.18%
7,CN1CC(C(=O)NCCc2ccc3c(c2)OCCO3)CC1=O (stereo unspecified),27.7%
8,COc1ccccc1N1CCN(C(=O)c2ccnc(N(C)C)c2)CC1,77.15%
9,COc1ccc(C(C)(C)C)cc1CN1CCn2c(CO)nnc2C1,48.4%
10,CN(C)[C@@H]1CCN(C(=O)Cc2cccs2)[C@H]1Cc1ccncc1,74.2%
11,O=C1CC(c2ccsc2)c2cnn(C3CCCC3)c2N1 (stereo unspecified),6.09%
12,OC1CCN(C2CCN(Cc3cccc(Cn4cccn4)c3)CC2)CC1,24.9%
13,COc1ccccc1CN(Cc1cccnc1)CC1CCCO1 (stereo unspecified),42.6%
14,CCN(C)C[C@@H]1CN(S(=O)(=O)c2ccc(C#N)cc2)C[C@@H]1CO,58.6%
15,Cc1n[nH]c(C)c1CC(=O)N1CCC(O)(CN2CCOCC2)C1 (stereo unspecified),-23.55%
16,Cc1c(NC(=O)C(C)N(C)C)c(=O)n(-c2ccccc2)n1C (stereo unspecified),-45.8%
17,O=c1[nH]nc(CCCN2CCOCC2)n1-c1ccc(F)cc1F,39.4%
18,O=C(c1cnccn1)N1CCCC2(CCN(Cc3ccc(F)cc3)C2)C1 (stereo unspecified),8.03%
19,Cc1ccc(C)c(S(=O)(=O)NCCC(=O)NCc2ccoc2)c1,-0.514%
20,Cc1cnccc1-c1cnn(CCNC(=O)c2ccncc2)c1C1CC1,48%
21,COCC(=O)N1CCCN(c2ncnc3c2CCNCC3)CC1,11.7%
22,NC(=O)N1CCC2(CCN(Cc3ccccn3)C2=O)C1 (stereo unspecified),24.5%

row,Compound,INHIBITION
1,Cn1ncc2c(=O)[nH]c(CN3CCc4sccc4C3)nc21,13.3%
2,c1cncc(CN2CCC3(CC2)CC(c2cccnc2)CO3)c1 (stereo unspecified),-35%
3,O=C1CC2(CCN(CC3CCOC3)CC2)CN1Cc1cc(F)cc(F)c1 (stereo unspecified),46.8%
4,CN1CCn2nc(-c3nc4ccccc4n3C)cc2C1,36.4%
5,Cc1nc(C2CCCN(C(=O)c3ccc(OCC4CC4)nc3)C2)no1 (stereo unspecified),8.64%
6,Cc1nc(C)n(C2CCCN(C(=O)c3ccc4[nH]nnc4c3)C2)n1 (stereo unspecified),21.9%
7,O=C(c1ccccn1)N1CC[C@H]2[C@H]1CCN2S(=O)(=O)C1CC1,-60.2%
8,Fc1cc(Oc2ccc(C(F)(F)F)cn2)cc(F)c1CN1CCCC1,78.9%
9,Cc1nonc1C1CCCN1C(=O)c1cn2ccsc2n1 (stereo unspecified),-16.6%
10,Cc1ncc(C(=O)N2CCCC(C(=O)CCc3ccccc3)C2)s1 (stereo unspecified),16.3%
11,COCC1CC2(CCN(C(=O)c3cnc4ccccc4c3)CC2)CO1 (stereo unspecified),42.1%
12,Cc1ccc2c(CC(=O)N(C)CCN(C)C)c(C)[nH]c2c1C,50.75%
13,CCS(=O)(=O)N1C[C@H]2CN(Cc3ccc(OC)cc3)C(=O)[C@H]2C1,-12.2%
14,COc1ccc(CN(C)[C@@H]2CN(S(=O)(=O)C(C)C)C[C@H]2O)cc1,2.15%
15,Cc1ccc(CN2Cc3nccn3CC(CN(C)C)C2)s1 (stereo unspecified),64.9%
16,O=C1COC2(CCN(Cc3ccoc3)CC2)CN1c1ccccc1,-23.4%
17,O=C(CN1CCN(c2ccc3nncn3n2)CC1)NC1CCCC1,-0.219%
18,CC(C)c1noc(CN2CCCC2c2noc(C(C)C)n2)n1 (stereo unspecified),29.2%
19,c1ccc(COc2cccc(CNC3CCc4ncnn4C3)c2)cc1 (stereo unspecified),33.6%
20,CCC(CC)c1nnc(NC(=O)NC(C)Cn2cccn2)s1 (stereo unspecified),27.4%
21,CCN(CC)[C@@H]1CN(Cc2ccc(C)o2)[C@@H]2CCCO[C@H]12,63.1%
22,Cc1csc(N2CCN(Cc3nnsc3Cl)CC2C)n1 (stereo unspecified),45.2%

row,Compound,INHIBITION
1,Cc1cc2n(n1)CC(CNC1CCN(Cc3ccccn3)CC1)CN2 (stereo unspecified),50.2%
2,c1ccc(CN2CCN3C[C@H](Oc4cncnc4)C[C@H]3C2)nc1,-8.6%
3,Cn1c(=O)oc2ccc(S(=O)(=O)N3CCC(c4ccccc4)C3)cc21 (stereo unspecified),-5.26%
4,CC(C)N(C)C(=O)CN1C(=O)OC[C@@H]1c1ccccc1,58.2%
5,COc1ccnc(N2CCN(C(=O)c3cccc(C#N)c3)CC2)n1,18.2%
6,CS(=O)(=O)NCC1CCCCN1C(=O)c1cccc(C(F)(F)F)c1 (stereo unspecified),30.6%
7,Cc1cnc(C(=O)N2C[C@@H]3CC[C@H]2CN(S(=O)(=O)N(C)C)C3)cn1,42%
8,Cn1ccnc1-c1cnn(CC(=O)Nc2ccnn2C)c1,62.4%
9,Cc1cc(C(=O)CN(Cc2cccnc2)CC2CCCO2)c(C)[nH]1 (stereo unspecified),10.7%
10,CC1COC2(CCN(C(=O)Cc3ccncc3)CC2)C1 (stereo unspecified),62.9%
11,COCCn1c(=O)n(Cc2ccc(Cl)s2)c2cc(C(=O)O)ccc21,32.3%
12,CS(=O)(=O)NCC1CCCN(C(=O)c2ccc(Cl)o2)C1 (stereo unspecified),15%
13,Cc1ncsc1C(=O)N1CCN(Cc2ccccc2)CC1C (stereo unspecified),23.8%
14,CCOc1ccc2[nH]c(=O)c(CN(C)CCc3cn[nH]c3)cc2c1,54.4%
15,Cc1nc(CN2CCN(S(=O)(=O)N3CCOCC3)CC2)oc1C,31.2%
16,Cc1nc(C2CCCNC2)cc(N(C)CCc2ccccc2)n1 (stereo unspecified),-16.5%
17,O=C(c1cscn1)N1C[C@H]2CCCC(OCc3cccnc3)[C@H]2C1 (stereo partly specified),4.2%
18,COc1cc(Cl)ccc1C(=O)NCc1nncn1C,52.3%
19,CN1C(=O)C(c2ccccc2)CC12CCN(CCO)CC2 (stereo unspecified),-9.26%
20,O=C1CCSCC(C(=O)N2CCCC2)N1 (stereo unspecified),38.5%
21,COCCn1cc(CCC(=O)Nc2c(C)nn(C)c2C)c2ccccc21,39.4%
22,CCc1nnc2n1CCN(CC(=O)N(CC)C1=CCCCC1)C2,24.6%

row,Compound,INHIBITION
1,COc1ncccc1CN1CC[C@]2(C[C@@H](OCc3ccccn3)CO2)C1,-3.52%
2,Cc1cnn(CC2CCCCN2Cc2nnsc2Cl)c1 (stereo unspecified),-17.6%
3,CCn1ncc2c1C(COC)N(C(=O)CCc1ccccc1)CC2 (stereo unspecified),43%
4,Cn1cccc1CN1CCC2(CCCN(C(=O)c3cccnc3)C2)CC1,-43.1%
5,CC(C)NC(=O)[C@@]12CCO[C@@H]1CCN(Cc1ccc3c(c1)OCO3)C2,33.5%
6,O=C(Cc1csc(Cc2ccccn2)n1)NCCCN1CCCC1=O,17.5%
7,Cc1nc(-c2ccc(F)c(F)c2)cc(C2CCNCC2)n1,-2.09%
8,Cn1cc(N2CC3(CCN(Cc4cccnc4)CC3)OCC2=O)cn1,22.9%
9,Cc1oncc1C(=O)NCc1cc(=O)n2c(n1)CN(CC1CC1)CCC2,36.4%
10,O=C(c1ccccc1-c1ccccc1)N1C[C@@H]2CNC[C@]2(C(=O)O)C1,49.7%
11,COc1cc(CNCc2c(C(C)C)nn(C)c2N(C)C)ccn1,33.3%
12,CCN(C(C)=O)C1CCN(c2nccc(CCC(F)(F)F)n2)C1 (stereo unspecified),48.5%
13,C=C(C)CN1CCC(NC(=O)Nc2cc(C(N)=O)ccc2OC)CC1,32.5%
14,COC(=O)C(C)(C)NC(=O)c1cc(COc2ccccc2OC)[nH]n1,-3%
15,Cn1cc(NC(=O)c2cccc3cccnc23)ccc1=O,-10.8%
16,O=C(c1cccnc1N1CCCC1)N1CCOC(c2ccccc2)C1 (stereo unspecified),-30.2%
17,O=C(N1CCCO1)[C@@]12CCO[C@@H]1CCN(Cc1ccccc1)C2,-10.4%
18,O=C(Nc1ccccc1C(=O)NCCCN1CCOCC1)c1ccco1,51%
